Results taken from PubChem BioAssay AID488969 (Vanderbilt High Throughput Screening Facility, 2010).
In all, about 110,000 compounds were measured (“z-score”: median about -0.1, highest 2% from about 2 on). The sample holds the highest values, similar compounds and a random draw of the others, so the mix is not that of the screen. Activity calls are given as the source filed them.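 Rule for the calls: active = z-score in the third read window above 3 or below -3; inactive = the rest.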

molecular target: Metabotropic glutamate receptor 8 (Rattus norvegicus) (UniProt P70579); assay: mGluR8 Gi/Go-coupled signaling modulation – cell-based, rat, thallium flux, HTS, primary screen (AID 488969); settings: HEK293 rat mGluR8, GIRK (G protein-gated inwardly rectifying potassium channel) thallium flux, FluoZin2; at 10 µM; stronger effect = higher value; submaximal glutamate (EC20) added with thallium
Sequence (P70579 whole entry, looked up): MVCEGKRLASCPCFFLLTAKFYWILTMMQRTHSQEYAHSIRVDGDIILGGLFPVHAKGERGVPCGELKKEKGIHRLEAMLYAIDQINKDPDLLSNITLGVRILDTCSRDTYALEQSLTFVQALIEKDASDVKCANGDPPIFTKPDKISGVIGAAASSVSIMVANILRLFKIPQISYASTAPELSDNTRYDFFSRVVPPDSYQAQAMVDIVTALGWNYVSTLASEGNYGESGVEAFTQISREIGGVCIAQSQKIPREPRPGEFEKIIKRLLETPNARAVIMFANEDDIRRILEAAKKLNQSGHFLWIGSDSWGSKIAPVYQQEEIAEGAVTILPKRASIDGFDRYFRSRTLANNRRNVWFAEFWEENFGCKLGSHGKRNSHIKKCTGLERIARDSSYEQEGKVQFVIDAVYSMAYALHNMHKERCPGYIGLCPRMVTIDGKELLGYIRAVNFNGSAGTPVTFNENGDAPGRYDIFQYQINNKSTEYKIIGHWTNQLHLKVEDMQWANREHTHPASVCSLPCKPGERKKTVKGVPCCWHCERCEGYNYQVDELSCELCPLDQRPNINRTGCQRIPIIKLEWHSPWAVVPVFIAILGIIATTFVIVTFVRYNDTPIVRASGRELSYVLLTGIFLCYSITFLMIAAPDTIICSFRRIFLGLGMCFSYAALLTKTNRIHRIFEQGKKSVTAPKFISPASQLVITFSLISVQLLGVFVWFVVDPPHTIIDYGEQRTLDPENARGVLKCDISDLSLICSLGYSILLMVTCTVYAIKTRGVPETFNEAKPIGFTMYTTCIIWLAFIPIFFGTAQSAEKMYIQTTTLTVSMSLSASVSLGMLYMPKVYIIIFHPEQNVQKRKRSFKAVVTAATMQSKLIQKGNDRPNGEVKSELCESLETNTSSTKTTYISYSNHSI

SMILES | z-score
O=C(CCc1c[nH]c2ccccc12)NCc1ccc2c(c1)OCO2 | -0.143
O=C(c1ccc(Br)o1)N1CCCc2ccccc21 | -0.269
CC(=O)Nc1cccc(NC(=O)CSc2nnc(Cc3cccn3C)n2-c2ccc(C)cc2)c1 | -0.278
O=C(N/N=C/c1cnc2ccccc2n1)c1cccc(F)c1 | 0.223
COc1ccccc1NC(=O)c1cc(C(=O)Nc2ccccc2OC)cc(N2C(=O)CCC2=O)c1 | 4.66 (active)
O=C1NC(=O)C(=C2CCCCCC2)S1 | 0.367
COc1ccc(NC(=O)CSc2nc3ccccc3c(=O)n2CCCN2CCCCC2)c(OC)c1 | 3.69 (active)
CCCCn1c(N)c(C(=S)NC(=O)CC(C)C)c(=O)n(C)c1=O | 3.59 (active)
O=C(CSc1nc2ccccc2n1CC(=O)N1CCCC1)Nc1nccs1 | 0.452
CC1(C)CC2CC(C)(CN2C(=O)NC(=O)c2ccccc2)C1 (stereo unspecified) | -0.259
O=C(Nc1nc2ccccc2s1)C1CC(=O)N(c2ccc(Br)cc2)C1 (stereo unspecified) | 0.374
CSc1ccccc1C(=O)Nc1cccc(C(C)O)c1 (stereo unspecified) | 0.209
CCn1ncc(Cl)c1C(=O)Nc1ccncc1 | -0.171
Cc1ccc(/C=C/C2=NN(Cc3ccc(Cl)c(Cl)c3)C(=O)CC2)cc1 | -0.176
CCOC(=O)c1sc(NC(=S)NC(=O)c2ccccc2)c(C(=O)OCC)c1C | 0.582
Cc1ccc(O)c(C(=O)c2cnc3c(c2)COc2ccccc2-3)c1 | -0.0344
COC(=O)CSc1nnc(-c2cccnc2)n1-c1cccc(OC)c1 | 0.978
CCn1c(Cc2ccccc2)nnc1SCC(=O)Nc1ccc(N2CCOCC2)c(Cl)c1 | -0.645
O=C(NCC1CCCO1)C(c1cccs1)N(Cc1ccccc1Cl)C(=O)c1ccc(-c2ccccc2)[nH]1 (stereo unspecified) | 2.14
O=C(CSc1ncn[nH]1)Nc1nc(-c2ccccc2)cs1 | 0.0129
COC(=O)NNC(=O)c1ccc(C)cc1 | 0.0536
COc1cccc(NC(=O)c2ccc(-n3cccn3)nc2)c1 | 0.109
S=C(NCCN1CCOCC1)N/N=C/c1ccccc1 | 0.728

SMILES | z-score
CCOc1cc(/C=N\NC(=O)c2ccc(NC(=O)CC)cc2)ccc1OC(=O)c1ccccc1 | -0.103
CCC(C(=O)Nc1nc(C)cs1)c1ccccc1 (stereo unspecified) | -0.691
Cc1ccc(C)c(NC(=S)NNC(=O)c2sccc2C)c1 | 1.53
CC(C)COn1c(=S)[nH]c2ccccc2c1=O | 3.03 (active)
CCc1cccc(NC(=O)NC2CCCCC2)c1 | 4.38 (active)
O=C1CC(=C2c3ccccc3-c3ccccc32)C(=O)N1CCN1CCN(c2cccc(Cl)c2)CC1 | -0.0614
CCOC(=O)c1ccc(NC(=O)c2ccccc2)cc1 | -0.0754
CC(C1CC1)N(C(=O)NC1CCS(=O)(=O)C1)c1ccccc1 (stereo unspecified) | -0.27
CCOc1ccc(C2=C(C=Nc3c(C)n(C)n(-c4ccccc4)c3=O)C(c3ccc(F)cc3)c3ccccc3O2)cc1 (stereo unspecified) | 1.53
C/C(=N\NC(=O)Nc1ccccc1)c1ccccc1 | -0.157
S=C1NCCc2ccc(Cl)cc2C1c1ccccc1 (stereo unspecified) | -0.00171
Cn1c(=O)oc2cc(S(=O)(=O)NCc3ccccc3)ccc21 | 0.611
CC1CCCCN1c1nnc(NC(=O)c2cc(-c3ccc(Br)cc3)on2)s1 (stereo unspecified) | -0.71
COC(CNC(=O)Cn1ncc2ccsc2c1=O)OC | -0.112
COc1cc(NC(=O)CSCC(=O)Nc2cccc(C(F)(F)F)c2)c(Cl)cc1Cl | -0.193
Cc1cccc(C(=O)Nc2nc(C)c(C(=O)Nc3ccc4c(c3)CCC4)s2)c1 | -0.0981
CN(C)S(=O)(=O)c1ccc(C(=O)Nc2nnc(-c3ccc4c(c3)CCCC4)o2)cc1 | 5.8 (active)
Cc1ncoc1C(=O)Nc1ccc(Oc2ccccc2)cc1 | 2.26
CCOc1ccc(N2C(=O)CC(SC(=NC)Nc3cccc(F)c3)C2=O)cc1 (stereo unspecified) | -0.588
COc1ccccc1NS(=O)(=O)c1ccc2oc(SC3CCOC3=O)nc2c1 (stereo unspecified) | -1.2
CCOC(=O)c1cnc2ccc(OCC)cc2c1N1CCN(c2ccccc2OC)CC1 | -0.8
S=C(N/N=C1\C2CN3CCN(C2)CC1(c1ccccc1)C3)Nc1ccccc1 | 0.425
Cc1ccc(C(=O)C2C(c3cccs3)NC(=O)NC2(O)C(F)(F)F)cc1 (stereo unspecified) | 2.58

SMILES | z-score
COc1ccc(CC(=O)OCCN(C)C)cc1 | 0.0321
O=C(CC1NC2CCCCC2NC1=O)Nc1cccc(C(F)(F)F)c1 (stereo unspecified) | 0.497
Cc1ccc(S(=O)(=O)Nc2nc3ccccc3s2)cc1 | -0.644
Cc1sc2nc(C)n(/N=C/c3ccc(O)cc3)c(=O)c2c1C | -0.305
CCNC(=S)NNC(=O)c1csc(C(C)C)c1 | -0.354
Cc1cc(S(=O)(=O)N2CCCC2)ccc1OCC(=O)N1CCOCC1 | 0.0243
Nc1nc(CN2CCN(Cc3ccccc3)CC2)nc(Nc2ccccc2)n1 | 0.26
Cn1c(N)c(C(=O)c2ccccc2)c(=O)n(C)c1=O | -0.397
COC(=O)c1sccc1NC(=O)CSc1ccccc1NS(=O)(=O)c1ccc(Cl)cc1 | 3.6 (active)
CCCCn1c(Cc2ccccc2)nnc1SCC(=O)N1CCOCC1 | -0.257
CCCCNC(=O)CSc1nc2ccccc2c(=O)n1Cc1ccc2c(c1)OCO2 | 0.908
COc1cccc2sc(Nc3nc(-c4ccccn4)cs3)nc12 | 5.31 (active)
CN(C)S(=O)(=O)c1cccc(NC(=O)COC(=O)CCC(=O)c2ccc(F)cc2)c1 | -0.326
O=C(NC(=S)N1CCCc2ccccc21)c1ccccc1 | 4.54 (active)
CCc1ccc(-c2nc(CN3CCCC(C(=O)NCCc4ccc(OC)c(OC)c4)C3)c(C)o2)cc1 (stereo unspecified) | 2.2
CCOC(=O)C1=C(C)NC(C)=C(C(=O)OCC)C1c1ccc(O)cc1 | -0.238
CCc1nc(SCC(=O)Nc2c(C)n(C)n(-c3ccccc3)c2=O)n[nH]1 | -0.584
Cc1ccc(-c2n[nH]c(=S)n2/N=C/c2cccs2)cc1 | 2.22
NS(=O)(=O)c1ccc(CCNC(=O)C2CCN(S(=O)(=O)c3cnc[nH]3)CC2)cc1 | -0.00955
Cc1ccc(CO/N=C\Cc2snc(Sc3ncc(C(F)(F)F)cc3Cl)c2C#N)cc1 | 0.0198
CCOCCCNC(=O)/C(C#N)=C/c1ccc(-c2ccc(S(=O)(=O)N3CCOCC3)cc2)o1 | 2.32
CCCCOC(=O)CSc1n[nH]c(=O)[nH]c1=O | -0.957
O=C(CSc1ccccc1)NCCSCc1ccccc1 | -0.635

SMILES | z-score
O=C(O)CCC(=O)Nc1ccc(N2CCCCC2)c(C(=O)O)c1 | 0.0405
CCCc1ncc(C(O)c2cccc3ccccc23)n1C (stereo unspecified) | 0.327
O=[N+]([O-])c1cc(/C=N/N2CCN(C3c4ccccc4-c4ccccc43)CC2)ccc1Cl | 0.148
COc1ccccc1NC(=S)NCCc1ccccc1 | -0.188
COc1cccc(-c2nc(-c3ccc(NC(=O)Cc4ccccc4OC)cc3)no2)c1 | 0.363
Cc1ccccc1C(=O)Nc1ccc2nc3n(c(=O)c2c1)CCC3 | 3.87 (active)
CC(=O)c1cccc(NC(=O)COC(=O)c2cccc(N3C(=O)c4ccccc4C3=O)c2)c1 | 0.155
CCN(CC)S(=O)(=O)c1ccc(C(=O)NCc2n[nH]c(=S)n2-c2ccccc2OC)cc1 | -0.0139
Cc1ccccc1NC(=O)COC(=O)/C=C/c1cn(-c2ccccc2)nc1-c1cccnc1 | -0.0968
CN(CCC#N)C(=O)CSc1ncnc2sc(-c3ccccc3)cc12 | 8.2 (active)
CCc1ccc(NS(=O)(=O)c2cc(OC)ccc2OC)cc1 | -0.868
S=C(NCC1CCCCC1)Nc1ccc(Oc2ccccc2)cc1 | 0.317
Cn1nnc(NC(=O)COc2ccc(C3CCCCC3)cc2)n1 | 0.85
CCOc1[nH]n(-c2ccc(Cl)cc2)c(=O)c1C=Nc1ccc(Cl)cc1 | 3.26 (active)
C=CC(=O)Nc1ccc(Br)cc1 | 0.0392
CCN(CCO)c1ncnc2c1sc1nc(CC(C)C)c3c(c12)CC(C)(C)OC3 | -0.758
COC(=O)c1cn(CC(=O)N2CCCCC2C)c2ccccc12 (stereo unspecified) | -0.213
Cc1ccc(S(=O)(=O)NCC(C)NS(C)(=O)=O)cc1 (stereo unspecified) | -0.186
C/C(=N\NC(=O)c1cc(Cl)ccc1O)c1ccc(Br)s1 | 6.48 (active)
C=CCNC(=O)c1nn2cccnc2c1Cl | -0.068
Cc1nc(=O)c(-c2ccccc2)c(C)n1CCO | -0.0934
Cc1cc(C(=O)CSc2nnc(-c3cccnc3)n2-c2ccccc2)c(C)n1CC1CCCO1 (stereo unspecified) | -0.185
O=C(CSc1ccccc1)N(c1ccc(Br)cc1)c1nccs1 | 9.08 (active)

SMILES | z-score
COCCSc1nnc(NC(=O)Cc2cccs2)s1 | 0.124
C=CCn1c(-c2csc(-c3ccc(Cl)cc3)n2)n[nH]c1=S | 2.89
S=c1[nH]cc(-c2ccccc2)n1-c1ccccc1 | 0.267
CCCNC(=O)Cc1c(OC)ccc2cc(Br)ccc12 | 0.421
CC1CCCCC1NC(=S)Nc1ccc(SC(F)F)cc1 (stereo unspecified) | 5.08 (active)
CCCOc1ccc(C(=O)NNC(=S)NC(=O)CC)cc1 | 3.01 (active)
CCC(=O)Nc1ccc(N2CCN(Cc3ccccc3)CC2)cc1 | 0.042
CC(/C=N/n1c(-c2ccco2)n[nH]c1=S)=C\c1ccccc1 | 5.91 (active)
CC(C)CC(=O)NC(=S)NCCc1ccccc1 | 0.38
CCCCn1c(-c2csc3c2CCCC3)n[nH]c1=S | 6.19 (active)
CCCn1nc(C(=O)OCC(=O)c2ccc3c(c2)NC(=O)CO3)c2ccccc2c1=O | -1.71
Cc1cc2nc(-c3ccco3)cc(C(F)(F)F)n2n1 | 0.0437
CCCCSc1nc2ccccc2n1CC(=O)O | -0.412
Cc1ccc(C(=O)NC2(C(F)(F)F)N=C3SCCN3C2=O)cc1 (stereo unspecified) | 2.91
O=C(NC(=S)Nc1ccc(NC(=O)c2ccco2)cc1)c1ccccc1 | -0.416
Cc1csc(SCC(=O)N2CCN(S(=O)(=O)c3ccc(Cl)cc3)CC2)n1 | 0.756
CCCCn1c(-c2ccoc2C)n[nH]c1=S | 0.216
CCc1ccc(C(=O)CSC2=C(C#N)C(c3ccco3)C(C(C)=O)=C(C)N2)cc1 (stereo unspecified) | -0.295
Fc1cc(Br)ccc1NC(=S)Nc1ccccc1 | 0.843
